Screens as filed in PubChem BioAssay.
Most compounds without a hit are left out; they make up all but 18% or so of the library.
CtBP-E1A inh – blocks the CtBP interaction with E1A; AlphaScreen GST-E1A/His-CtBP binding, 1536-well; stronger effect = lower value; activity change, % (test concentration not listed); 340,000 tested, 0.49% active; in the data active = activity change below about -65%; inconclusive = mostly about -30% to -63%
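Protein mix (5X: 125 nM each GST-E1A, His-CtBP) was incubated with pinned compound 2 h at 37 deg C in dark, in 50 mM Tris pH 8.0 buffer with 300 mM NaCl. Glutathione donor and nickel acceptor beads followed; AlphaScreen signal read after 1 h.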
DT40 TDP1 CPT – DT40-hTDP1 cell growth loss with CPT; chicken DT40 Tdp1-/-;hTDP1 cells + 20 nM CPT, ATP luminescence, 48 h; Potency, µM (top dose mostly 46.2 µM), inactives show top-dose activity change, negative = growth inhibition, usual class: inhibitors; 420,000 tested, 12% active; AID 686979; note: potency is the fitted concentration of half-maximal effect; nearly all actives have a fitted effect of over 55% in size
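Chicken DT40 Tdp1-/- cells stably complemented with human TDP1 were seeded at 400 cells/well in medium containing 20 nM camptothecin, exposed to pin-transferred compounds, and grown at 37 °C for at least 48 hr. Viability was read as ATP luminescence.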
Six1-Eya2 inh – inhibitors of human Six1/Eya2 interaction. Q15475+O00167. AlphaScreen GST-Six1/His-Eya2 binding, biochemical; stronger effect = lower value. activity change, % (concentration not given with the values). 360,000 tested, 0.56% active. AID 651725; in the data active = activity change below about -65%; inconclusive = mostly about -30% to -63%
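Homogeneous AlphaScreen proximity assay pairing GST-Six1 with His-tagged Eya2 (added as 5X mix: 250 nM and 500 nM) in 50 mM Tris pH 8.0, 300 mM NaCl, 1 mM TCEP. Glutathione donor and nickel acceptor beads; 1 h, 37 °C, dark.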
TDP1 block – inhibitors of human tyrosyl-DNA phosphodiesterase TDP1 | AID 485290 | 350,000 tested, 0.28% active | recombinant TDP1, AlphaScreen DNA substrate cleavage | Potency, µM (doses to about 130 µM), for the others: top-dose activity change, negative = inhibition, most hits filed as inhibitors | Q9NUW8; note: potency is the fitted concentration of half-maximal effect; nearly all actives have a fitted effect of over 40% in size
Target sequence (Q9NUW8 whole entry, looked up): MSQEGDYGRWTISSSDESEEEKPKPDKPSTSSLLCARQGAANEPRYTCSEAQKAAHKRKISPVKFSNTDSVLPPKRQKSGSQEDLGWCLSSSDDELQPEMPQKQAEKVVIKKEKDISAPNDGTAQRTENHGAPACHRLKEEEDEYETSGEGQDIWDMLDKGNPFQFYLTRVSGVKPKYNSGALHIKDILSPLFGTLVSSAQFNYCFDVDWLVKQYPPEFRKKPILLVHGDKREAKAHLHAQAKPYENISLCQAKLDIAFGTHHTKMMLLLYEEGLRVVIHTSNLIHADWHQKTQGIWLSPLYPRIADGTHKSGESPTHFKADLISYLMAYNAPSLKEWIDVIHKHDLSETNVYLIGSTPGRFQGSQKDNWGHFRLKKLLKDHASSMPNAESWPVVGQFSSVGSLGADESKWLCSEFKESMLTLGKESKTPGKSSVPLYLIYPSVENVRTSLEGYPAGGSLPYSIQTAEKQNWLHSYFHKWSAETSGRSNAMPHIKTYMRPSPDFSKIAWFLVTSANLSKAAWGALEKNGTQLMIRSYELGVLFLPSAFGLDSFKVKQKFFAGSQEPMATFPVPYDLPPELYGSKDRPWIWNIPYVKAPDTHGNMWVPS
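Tdp1 1 nM final; 15 min RT w/ cpd; substrate 15 nM, 5 min; beads 10 ug/ml, 10 min; AlphaScreen read. Neg ctrl: no enzyme.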
IL-1B inflam inh – inhibitors of inflammasome signaling (IL-1 beta secretion); THP-1 LPS/ATP IL-1B secretion, AlphaLISA, 16 h; stronger effect = lower value; activity change, % at 57.5 µM; 360,000 tested, 4.7% active; AID 743279; in the data active = activity change below about -50%; inconclusive = mostly about -30% to -49%
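THP-1 cells pretreated 1 hr with compounds (up to 57.5 uM final), then stimulated with LPS (250 ng/mL final) plus ATP (1.25 mM final); secreted IL-1B measured by AlphaLISA after 16 hr, decreased signal indicating inhibition.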
TDP1 cell noCPT – qHTS for Inhibitors of human tyrosyl-DNA phosphodiesterase 1 (TDP1): qHTS in cells in absence of CPT; DT40 Tdp1-/- hTDP1 cells, no CPT, ATP luminescence, 48 h; Potency, µM (series often up to 46.2 µM), without a hit: at the highest dose activity change, negative = growth inhibition, usual class: inhibitors; 420,000 tested, 15% active; note: potency is the fitted concentration of half-maximal effect; nearly all actives have a fitted effect of over 55% in size
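No-CPT arm: Tdp1-/-;hTDP1 DT40 cells (400/well) plus compounds, incubated ≥48 hr at 37 °C. Readout CellTiter-Glo luminescence.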
Numbers without * were called inactive; ? = inconclusive; . = not tested or not shown; [ ] = remark or other dose. Unless noted, calls come from the whole dose curve; as a rule, active = well fitted curve in the direction sought with a large enough effect; inconclusive = small, poorly fitted or top-dose-only effect, or another doubt; inactive = no such curve, though single readings can be large; an effect the other way counts as inactive or inconclusive. % is set by controls: 0 for no effect and ±100 for the full control effect.

SMILES	CtBP-E1A inh	DT40 TDP1 CPT	Six1-Eya2 inh	TDP1 block	IL-1B inflam inh	TDP1 cell noCPT
NC(=S)N/N=C1\CC(c2ccc3c(c2)OCCCO3)Oc2ccc(F)cc21 (stereo not given)	-15	2.6µM*	-29	.	-71*	4.6µM*
COc1ccc(CN(C)CC(=O)Nc2ccccc2-c2ccccc2)c(OC)c1	-7	?	0	3%	-51*	18µM*
CC(C)CC1=C/C(=C/c2ccc(-c3ccccc3)o2)C(=O)O1	-12	?	?	5%	0	16µM*
Cc1nn(-c2ccccc2)c(N2CCCC2)c1/C=N/NC(=O)c1ccccc1O	?	?	?	7%	15	?
O=C(c1ccco1)N1CCN(C(=O)c2ccccc2OC(=O)C23CC4CC(CC(C4)C2)C3)CC1	0	?	-3	6%	-5	?
c1ccc(CC2CCN(c3ncnc4sccc34)CC2)cc1	6	5.2µM*	1	5%	-51*	2.6µM*
S=C(NCc1ccc(Cl)cc1)Nc1ccccc1	4	?	-2	0%	-23	21µM*
CC1(C)c2ssc(=S)c2-c2ccccc2N1C(=O)c1ccco1	-18	?	-10	5%	0	?
O=C(O)/C(=C\c1cccc(F)c1)c1ccc(S(=O)(=O)N2CCCCC2)s1	-6	-21%	-3	-1%	21	-2%
O=C(NCCCNC(=O)c1ccco1)c1ccc(Cl)cc1	-16	11%	1	-14%	52	-5%
COCCNC(=S)N/N=C/c1ccc(-c2ccc([N+](=O)[O-])cc2)o1	4	?	-8	5%	16	-30%
COc1ccc(N2CCN(C(=O)c3ccc(NS(=O)(=O)c4ccc(F)cc4)cc3)CC2)cc1	-6	?	-1	7%	-2	?
O=C(c1nn2c(C(F)(F)F)cc(-c3ccco3)nc2c1Br)N1CCCc2ccccc21	-21	16µM*	-27	5%	6	12µM*
CC1Cc2nc(SCC(=O)Nc3ccc(F)cc3)n(C)c(=O)c2S1 (stereo not given)	0	23µM*	-2	-4%	-11	?
CC(=O)N1c2c(cc(Br)cc2S(=O)(=O)NCc2ccc(C)cc2)CC1C (stereo not given)	6	7%	-5	0%	14	-27%
O=C(c1ccc(Cn2c(=S)[nH]c3ccc(N4CCOCC4)cc3c2=O)cc1)N1CCN(c2ccc(F)cc2)CC1	-21	16µM*	-25	5%	-8	16µM*
Cc1cc(C)cc(OCC(=O)N/N=C/c2ccncc2)c1	6	-13%	7	0%	-1	-16%
Cc1ccc(C)c(N2CCN(C(=O)CS(=O)(=O)c3cccc4nsnc34)CC2)c1	.	?	.	4%	.	?
CCCn1c(N)c(C(=O)CSc2nc3ccccc3s2)c(=O)[nH]c1=O	4	21µM*	-26	-2%	48	16µM*
O=C(Cc1ccccc1)Nc1cccc(S(=O)(=O)N2CCCCCC2)c1	0	0%	-1	2%	-1	-10%
CCc1ccc(CN(C)C(=O)c2ccc3c(=O)n4c(nc3c2)CCC4)cc1	2	-20%	0	4%	6	?
Cc1ccc(N=C2NC(=O)/C(=C/c3cn(C)c4ccccc34)S2)cc1C	-5	18µM*	-6	6%	-25	18µM*
Cc1cccc(Cc2cnc(NC(=O)C3=NCCN3)s2)c1	8	-86%	-11	8%	3	23µM*
CCN(CC)S(=O)(=O)c1cccc(-c2nnc(SCC(=O)c3cc(C)n(C4CC4)c3C)o2)c1	0	?	3	7%	6	16µM*
COc1cccc(NC(=O)c2ccc(C(=O)c3ccccc3)o2)c1	-3	?	-10	3%	?	18µM*
SMILES	CtBP-E1A inh	DT40 TDP1 CPT	Six1-Eya2 inh	TDP1 block	IL-1B inflam inh	TDP1 cell noCPT
COc1ccc([N+](=O)[O-])cc1NC(=O)Cc1c(Cl)cccc1Cl	6	-6%	3	3%	14	-20%
COc1ccc(C(=O)/C(C#N)=N/Nc2ccc([N+](=O)[O-])cc2)cc1	.	0.58µM*	-7	7%	77	0.52µM*
NC(=O)Nc1sc(-c2ccc(F)cc2)cc1C(N)=O	.	.	.	15%	.	.
CCNc1nc(NCC)nc(SCCOc2ccc(C)cc2)n1	8	21µM*	9	-3%	-8	18µM*
Cc1ccc2c(c1)C(=O)C(=O)N2Cc1ccc(C(F)(F)F)cc1	4	0.92µM*	-4	3%	63	1µM*
CCOc1ccc(/C=C/C(=O)N(CC)CC(=O)Nc2ccc3c(c2)OCCO3)cc1OC	1	-19%	1	-5%	-7	-21%
COc1ccc(NC2=CC(c3cccc(OC)c3)N(c3ccc(OC)cc3)C2=O)cc1 (stereo not given)	-18	-2%	-11	5%	12	-7%
O=C(CCC1N=C2c3ccccc3N=C(SCc3ccccc3Cl)N2C1=O)N1CCN(c2ccccc2)CC1 (stereo not given)	.	?	.	8%	.	21µM*
COC(=O)c1ccccc1S(=O)(=O)N1CCn2cccc2C1C (stereo not given)	5	-14%	2	8%	-78*	-7%
Cc1ccc(C(=O)CNc2ccc(C)cc2C)cc1	-15	23µM*	-18	.	-18	16µM*
O=C(CSc1nnnn1C1CCCCC1)N1CCN(C(=O)c2ccco2)CC1	.	-11%	8	8%	-11	-13%
COCn1cnc(-c2ccccc2)c1-c1ccccc1	-1	-25%	-7	.	-13	?
CC(C)(C)NCC(O)COc1c(F)cc(Br)cc1F (stereo not given)	2	-1%	4	-5%	37	-11%
COC(=O)C[C@H]1c2ccc(C(F)(F)F)cc2S(=O)(=O)N1Cc1ccccc1	6	1%	4	.	-2	?
COc1ccc(C(=O)Nc2cc3c(cc2C#N)OCO3)cc1S(=O)(=O)NCc1ccco1	-3	-15%	-5	4%	7	-6%
